The panel holds about 79,000 compounds, 15% with a hit somewhere; the sample as a whole holds those more often. Unmarked numbers belong to inactive results. Calls of active or inactive are those of the source. No stated cut-off is given here; in the data, active means growth inhibition above about 70%; inactive means the rest. Where a SMILES comes first, the peptide text is derived from it. The star is where a group is joined. Cbz = O=C(OCc1ccccc1)*

We go through 40 compounds from PubChem BioAssay (NCI).

A short description of experiment [1]: NCI Yeast Anticancer Drug Screen. Data for the mec2-1 strain (AID 157). The following applies: S. cerevisiae mec2-1 strain, at 50.0 µM, active compounds read high. In outline: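 Growth inhibition is read against vehicle-treated controls after compound exposure of the mec2-1 yeast strain, which is defective in DNA damage repair or cell cycle control.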
Experiment [2] in a line: NCI Yeast Anticancer Drug Screen. Data for the sgs1 mgt1 strain (AID 161).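 Further: 0% = growth of cultures given vehicle only.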 The following applies: S. cerevisiae sgs1 mgt1 strain, at 50.0 µM, active compounds read high. In outline: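 Compounds are added to genetically altered yeast, and growth is compared with cultures given vehicle alone to give percent inhibition.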
A short description of experiment [3]: NCI Yeast Anticancer Drug Screen. Data for the cln2 rad14 strain (AID 165).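 Further: 0% = growth equal to vehicle treated cultures.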 As to conditions: S. cerevisiae cln2 rad14 strain, at 50.0 µM, active compounds read high. In outline: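 Growth inhibition, relative to vehicle-treated controls, is the read-out. The test organism is a yeast strain with defined genetic alterations, cln2 rad14.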
The nature of experiment [4]: NCI Yeast Anticancer Drug Screen. Data for the bub3 strain (AID 167). The following applies: S. cerevisiae bub3 mutant strain, at 50.0 µM, active compounds read high. In outline: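 Screening used yeast with an engineered genetic alteration affecting cell cycle control. Compound-exposed cultures were compared with vehicle cultures, and reduced growth was taken as inhibition.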

Experiment [5] in a line: NCI Yeast Anticancer Drug Screen. Data for the mlh1 rad18 strain (AID 175). As to conditions: S. cerevisiae mlh1 rad18 strain growth inhibition; at 50.0 µM; active compounds read high. A digest of the protocol: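 Cells of a genetically altered yeast strain, deficient in DNA damage repair, were treated with compound. Their growth was then compared with that of vehicle-treated cultures to give inhibition.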

`CC(NC(=O)CNP(=O)(c1ccccc1)c1ccccc1)C(=O)NC(Cc1ccccc1)C(=O)OCc1ccccc1` (stereo not drawn): the growth inhibition was 4.3% in experiment [1]; 20.1% in experiment [2]; -4.5% in experiment [3]; -9.55% in experiment [4]; 30.1% in experiment [5].

`CCC(CO)Nc1nncc2ccccc12` (stereo not drawn): the growth inhibition in experiment [1] was -3.45%; in experiment [2], 1.35%; in experiment [3] it was -31.5%; in experiment [4], -10.6%; in experiment [5], -12.3%.

Take `C1CCC(C(CCCCC(C2CCCCC2)C2CCCCC2)C2CCCCC2)CC1`: the growth inhibition was -3.8% in experiment [1]; 27.2% in experiment [2]; 16.1% in experiment [3]; -0.7% in experiment [4]; -2.6% in experiment [5].

Take `CC(=O)OCC(=O)C1(O)CCC2C3CCC4=CC(=O)CCC4(C)C3(SC#N)CC(=O)C21C` (stereo not drawn): the growth inhibition is 19.9% in experiment [1]; 27.2% in experiment [2]; 13.2% in experiment [3]; 11.8% in experiment [4]; 2.45% in experiment [5].

For the compound `CC(C)(C)OC(=O)N/N=C(/N)Cc1ccccc1`, the growth inhibition in experiment [1] is -3.65%; in experiment [2] it was -18.4%; in experiment [3] it was 6.5%; in experiment [4], 6.4%; in experiment [5], 5.55%.

With `CC(C)NCCC(O)c1cc2ccccc2o1` (stereo not drawn), the growth inhibition in experiment [1] was -4%; in experiment [2], -17.6%; in experiment [3] it was -7.1%; in experiment [4], -35.5%.

Turning to `CC(=O)C(c1ccccc1)N(CCO)Cc1ccccc1` (stereo not drawn), the growth inhibition in experiment [1] was -6%; in experiment [2], -5.9%; in experiment [3], 28.6%; in experiment [4] it was 7.45%; in experiment [5] it was 1.8%.

Turning to `CCOC(=O)C1CSC(N)=N1` (stereo not drawn), the growth inhibition in experiment [1] was -38.9%; in experiment [2] it was -11.8%; in experiment [3], -29.4%; in experiment [4] it was 5.65%; in experiment [5], -7.8%.

As to `COC(=O)C(CC(C)C)NC(=O)C(CCCN=C(N)N)NC(=O)OCc1ccccc1` (stereo not drawn) (Cbz-Arg-Leu-OMe; configuration not given here), the growth inhibition in experiment [1] is -17.6%; in experiment [2], -15.7%; in experiment [3], 4.15%; in experiment [4] it was -10.3%; in experiment [5], -12.8%.

As for `COc1cc(C(=O)C/C(CCC(=O)Nc2ccc(Cl)cc2Cl)=N/Nc2nnc(C)n2N)ccc1O`, the growth inhibition in experiment [1] was -4.2%; in experiment [2], -25.6%; in experiment [3] it was 13.4%; in experiment [4], 7.1%; in experiment [5] it was -5.05%.

With `CN(c1ccccc1)c1nc(=[N+](C)C)ss1`, the growth inhibition in experiment [1] is 26.5%; in experiment [2], 17%; in experiment [3], 24.1%; in experiment [4], 4.3%; in experiment [5], 31.8%.

Turning to `CC(CN(C)C)N(C)C` (stereo not drawn), the growth inhibition in experiment [1] is -34.5%; in experiment [2] it was -41.6%; in experiment [3] it was -7.75%; in experiment [4] it was -4.6%; in experiment [5] it was 0.15%.

With `Oc1[nH]c2ccccc2c1N=Nc1nc(-c2ccccc2)cs1`, the growth inhibition is -52% in experiment [1], -46% in experiment [2], -30.4% in experiment [4] and -18.8% in experiment [5].

`O=C(OCC1CCCO1)c1ccc(Cl)cc1` (stereo not drawn): the growth inhibition in experiment [1] is -4.4%; in experiment [2], 24.9%; in experiment [3] it was 34.1%; in experiment [4], 8%; in experiment [5] it was 7.2%.

Turning to `O=S1(=O)OCCOS(=O)(=O)C1(I)I`, the growth inhibition is -26.2% in experiment [1]; -2.35% in experiment [2]; 11.4% in experiment [3]; -9.7% in experiment [4]; 16.2% in experiment [5].

`CCC1(O)C(=O)Nc2ccccc2C1=O` (stereo not drawn): the growth inhibition in experiment [1] is -22.8%; in experiment [2] it was -17.3%; in experiment [3], -13.6%; in experiment [4] it was -23.1%; in experiment [5], -5.85%.

As to `CCS(=O)(=O)N(CC(=O)O)Cc1ccccc1`, the growth inhibition in experiment [1] was 7.3%; in experiment [2], -13.4%; in experiment [3], 0.95%; in experiment [4], 6.8%; in experiment [5] it was 0.65%.

Regarding `CC1=Nc2c(ccc3c2C(=O)c2ccccc2C3=O)NC(c2ccncc2)C1` (stereo not drawn), the growth inhibition in experiment [1] is 5%; in experiment [2], 47.6%; in experiment [3], 17.6%; in experiment [4], 0.35%; in experiment [5], 12.4%.

In the case of `NC1=CN(Cc2ccccc2)C2=N/C(=C\c3ccccc3)C(=O)N12`, the growth inhibition in experiment [1] is -5.8%; in experiment [2] it was 8.5%; in experiment [3], -16%; in experiment [4] it was 14.2%; in experiment [5], -33.7%.

Consider `CC(C)N1CCN(c2ccncc2S(=O)(=O)N2CCCCC2)CC1`, for which the growth inhibition is -23.2% in experiment [1]; -12.3% in experiment [2]; -5.5% in experiment [3]; -21.9% in experiment [4]; -30.4% in experiment [5].

As for `CCN(CC)CCC(C)C(Cc1cccs1)OC(C)=O` (stereo not drawn), the growth inhibition in experiment [1] was -3.9%; in experiment [2], -2.95%; in experiment [3] it was -39%; in experiment [4] it was 35.2%; in experiment [5] it was 5.6%.

In the case of `N#CCCn1ncc(C#N)c1N`, the growth inhibition in experiment [1] was -7.95%; in experiment [2] it was -1.5%; in experiment [3], -38.5%; in experiment [4] it was -2.5%; in experiment [5], 8.5%.

For the compound `CCOc1ncnc2ccc(Cl)c(I)c12`, the growth inhibition in experiment [1] was 0.55%; in experiment [2], 24.6%; in experiment [3] it was 10.2%; in experiment [4] it was 35.9%; in experiment [5], 16.7%.

On to `O=C(OC1CCCC1)C1(O)CCCCC1`, for which the growth inhibition is 12.7% in experiment [1]; 3.8% in experiment [2]; 10.5% in experiment [3]; -2.15% in experiment [4]; -16.2% in experiment [5].

As to `CC(C)(c1ccsc1)c1sccc1C(=O)O`, the growth inhibition in experiment [1] is 2.95%; in experiment [2], 8.55%; in experiment [3] it was -19.4%; in experiment [4], -2.95%; in experiment [5], 16.2%.

Consider `C=C(C)CN(Cc1ccccc1)C1CCCCCCC1`, for which the growth inhibition in experiment [1] is -11.3%; in experiment [2], -14.8%; in experiment [3] it was -5.75%; in experiment [4], 1.35%; in experiment [5] it was -17.6%.

Regarding `CSCc1cc(C)ccc1NC(C)=O`, the growth inhibition was -7.85% in experiment [1]; -0.75% in experiment [2]; -16.5% in experiment [3]; -13.2% in experiment [4]; 10.8% in experiment [5].

`CSc1nc(Cl)nc2[nH]ncc12`: the growth inhibition was -5.4% in experiment [1]; 1.1% in experiment [2]; -17.3% in experiment [3]; 4.45% in experiment [4]; 30.9% in experiment [5].

For `COC12COC(=O)C1C(c1ccc3c(c1)OCO3)c1cc3c(cc1O2)OCO3` (stereo not drawn), the growth inhibition in experiment [1] is -0.6%; in experiment [2], 11.5%; in experiment [3], 8.95%; in experiment [4], 17.4%; in experiment [5] it was -4.7%.

Regarding `CC(=O)Nc1ccc(S(=O)(=O)/C(=C/c2ccc(-c3ccc(Br)cc3)o2)c2ccc([N+](=O)[O-])o2)cc1`, the growth inhibition in experiment [1] is -7.45%; in experiment [2], -12.2%; in experiment [3], 13.7%; in experiment [4], 1.1%; in experiment [5], -8.05%.

As to `O=C(Nc1ccc(Cl)c(Cl)c1)OCCN1CCOCC1`, the growth inhibition in experiment [1] is 97.2% (active); in experiment [2], 94% (active); in experiment [3], 67.2%; in experiment [4], 91.2% (active); in experiment [5] it was 92.8% (active).

As to `COC(=O)C1C2C=CC(C2)N1[C@@H](C)c1ccccc1` (stereo partly drawn), the growth inhibition in experiment [1] was -28.3%; in experiment [2] it was -40.1%; in experiment [3], -5.6%; in experiment [4] it was -28%; in experiment [5], -21.4%.

On to `O=C1CCSSCCC(=O)Nc2ccccc2N1`, for which the growth inhibition in experiment [1] is -42.5%; in experiment [2], -14.8%; in experiment [3] it was -9.55%; in experiment [4] it was -18.1%; in experiment [5], -15.6%.

In the case of `COC1OC(CCl)C(Cl)C(Cl)C1O` (stereo not drawn), the growth inhibition was -7.85% in experiment [1]; 4.55% in experiment [2]; -44.2% in experiment [3]; 5.9% in experiment [4]; 4.8% in experiment [5].

In the case of `CC1(CCN2CCCC2)NC(=O)NC1=O` (stereo not drawn), the growth inhibition in experiment [1] is -20.3%; in experiment [2], -5.25%; in experiment [3], 1.05%; in experiment [4], 3.4%; in experiment [5] it was 10.9%.

On to `O=C1CCC(=O)N2CCCCN12`, for which the growth inhibition is -12.4% in experiment [1]; 11% in experiment [2]; 18.6% in experiment [3]; 22.5% in experiment [4]; 13.1% in experiment [5].

For the compound `C=CC12CCCCC1C(NC)Cc1ccc(OC)c(O)c12` (stereo not drawn), the growth inhibition in experiment [1] was -1.65%; in experiment [2], 6.9%; in experiment [3] it was 1.8%; in experiment [4], 4.9%; in experiment [5], -6.9%.

With `C=CC1ON(C)CCc2cc(OC)c(OC)cc21` (stereo not drawn), the growth inhibition in experiment [1] is -1%; in experiment [2], -53.5%; in experiment [3], 15.1%; in experiment [4] it was -1.8%; in experiment [5] it was -9.9%.

Regarding `O=C1c2cccc3c(Br)ccc(c23)C(=O)N1CCCN1CCOCC1`, the growth inhibition in experiment [1] is 77.7% (active); in experiment [2] it was 80.2% (active); in experiment [3], 86.7% (active); in experiment [4], 92.5% (active); in experiment [5], 60.2%.

Regarding `CC(C)(C)CC(C(=O)O)[Si](C)(C)C` (stereo not drawn), the growth inhibition in experiment [1] is 7.1%; in experiment [2] it was -1.65%; in experiment [3], -1.25%; in experiment [4], 2.9%; in experiment [5], -9.7%.
